The supplement of paper PMC4166925
± gives the standard deviation of the averaged measurements. Over roughly 33,000 sequences, “E-score (dimensionless, -0.5 to 0.5)” has its median near -0.049; the highest 2% begin near 0.37. Many of the other results were omitted from the sample, so the highest values are more common in it than they were.

These sequences were tested on T1, PmTbr T-box DNA-binding domain (GST fusion) (assay: PBM E-score of 8-mer (E-score (dimensionless, -0.5 to 0.5)); Tbr is Tbrain of the sea star Patiria miniata (Pm) or the sea urchin Strongylocentrotus purpuratus (Sp); higher = stronger binding preference). Details: the construct has about 5 more residues each side.
T1 sequence: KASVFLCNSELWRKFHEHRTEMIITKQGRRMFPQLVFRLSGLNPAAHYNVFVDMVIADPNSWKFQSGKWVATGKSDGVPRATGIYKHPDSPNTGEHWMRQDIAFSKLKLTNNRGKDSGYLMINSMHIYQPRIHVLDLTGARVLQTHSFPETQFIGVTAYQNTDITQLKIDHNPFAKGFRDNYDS
Protocol: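 Universal protein-binding microarray (Agilent AMADID 016060, 60-bp probes with a 35-bp variable region) incubated with 200 nM GST-fused Patiria miniata Tbr T-box DNA-binding domain (residues 272-466) in PBS pH 7.5. Scored for every ungapped 8-mer (given with its reverse complement) by the Universal PBM Analysis Suite as E-score (modified Wilcoxon-Mann-Whitney enrichment, range -0.5 to 0.5; >0.45 counts as bound) and Z-score of median probe intensity. Two replicate arrays (datasets 1 and 2).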

| Sequence | PBM E-score of 8-mer |
| --- | --- |
| CTCAACAC | 0.321 ± 0.029 |
| CTGTGATA | 0.2528 ± 0.0022 |
| AGAGTGAA | 0.0596 ± 0.056 |
| AAATTAGC | 0.24 ± 0.01 |
| AGACCTTG | -0.174 ± 0.013 |
| ACCTACTG | 0.0087 ± 0.021 |
| AGCGTGAT | 0.207 ± 0.025 |
| AACACTCA | 0.323 ± 0.0094 |
| CCTGTTGA | 0.091 ± 0.045 |
| CGTTGTTA | 0.157 ± 0.043 |
| AACCTAGG | -0.0117 ± 0.074 |
| GGGTCTGA | -0.157 ± 0.028 |
| ATTCCTCC | -0.291 ± 0.034 |
| ATAACACA | 0.3597 ± 0.0034 |
| AAAACCTA | -0.209 ± 0.086 |
| AAACATTG | -0.0327 ± 0.00054 |
| GAATCATA | 0.0757 ± 0.097 |
| CTGCCACC | 0.265 ± 0.036 |
| CTCACATA | 0.0666 ± 0.017 |
| GCTGTTAC | 0.0246 ± 0.042 |
| ACGCGCGA | 0.3693 ± 0.0027 |
| GGATACCC | -0.327 ± 0.049 |
| TAAGTCTA | -0.0537 ± 0.026 |
| ATCGCGAT | 0.38 ± 0.014 |
| ACGCGTTC | 0.138 ± 0.014 |

| Sequence | PBM E-score of 8-mer |
| --- | --- |
| CTTCGCAC | 0.454 ± 0.019 |
| CTAGTGCA | 0.173 ± 0.0046 |
| AAAGTGTT | 0.429 ± 0.014 |
| AAGGTGTA | 0.404 ± 0.026 |
| ATACCTGG | 0.139 ± 0.025 |
| AAGCAGTC | -0.167 ± 0.023 |
| GGTTGACA | 0.3518 ± 0.0019 |
| CCCTCTGC | 0.0209 ± 0.072 |
| CCCTAGGG | -0.16 ± 0.025 |
| CAGTGTGG | 0.249 ± 0.013 |
| CAGAACCA | -0.232 ± 0.018 |
| CCACCCTA | 0.0728 ± 0.0043 |
| CGCCTGAG | 0.0681 ± 0.047 |
| CGTATGCA | -0.0979 ± 0.032 |
| GGCTAAAA | -0.22 ± 0.064 |
| AGTGCTGC | 0.0868 ± 0.0037 |
| TAGTGATA | 0.245 ± 0.035 |
| CCGTTAGA | 0.0408 ± 0.021 |
| AGTGACAC | 0.44 ± 0.0087 |
| ACTTGTTG | 0.332 ± 0.018 |
| AAGTGCCA | 0.41 ± 0.0065 |
| GGTTCGAC | 0.0606 ± 0.091 |
| CGTCGCAC | 0.332 ± 0.021 |
| GATCCTGA | -0.144 ± 0.049 |
| ACGGTGTA | 0.16 ± 0.0067 |

| Sequence | PBM E-score of 8-mer |
| --- | --- |
| CGCGTTGC | 0.211 ± 0.017 |
| CGTGTTAG | 0.354 ± 0.01 |
| CTGACGAA | 0.0955 ± 0.048 |
| ATACCCTG | -0.154 ± 0.04 |
| GGAGCTCA | -0.0734 ± 0.021 |
| CCAGCTGA | -0.0424 ± 0.022 |
| CGTGTCCA | 0.00534 ± 0.099 |
| CACTTCGG | 0.363 ± 0.015 |
| GATACAGA | -0.189 ± 0.0045 |
| CACATCAG | 0.162 ± 0.035 |
| TCCGCACA | 0.104 ± 0.058 |
| CACCTCGG | 0.426 ± 0.015 |
| ATGTCAGC | 0.00315 ± 0.0099 |
| AAAGGTGC | 0.422 ± 0.015 |
| AGTTGACG | 0.153 ± 0.053 |
| CGGTGTAG | 0.134 ± 0.1 |
| CACTATAC | 0.132 ± 0.073 |
| GGTGCCAA | 0.454 ± 0.006 |
| GGCATTAA | -0.146 ± 0.0047 |
| GGTGACAA | 0.47312 ± 1.4e-05 |
| ATCGTTGA | -0.173 ± 0.031 |
| AATGACAT | -0.101 ± 0.054 |
| CGCACATC | 0.298 ± 0.055 |
| ATAGACTG | -0.0183 ± 0.043 |
| ACTCGCAC | 0.4 ± 0.0077 |

| Sequence | PBM E-score of 8-mer |
| --- | --- |
| AGACCTCA | 0.0571 ± 0.053 |
| CTTCTATC | -0.198 ± 0.025 |
| CTTTGTCC | 0.109 ± 0.0064 |
| CTGTTAGA | 0.118 ± 0.0087 |
| AAACAGGG | -0.081 ± 0.025 |
| CGGCAAAC | -0.0247 ± 0.012 |
| ACTAGCAC | 0.381 ± 0.013 |
| CCAGGTGC | 0.379 ± 0.014 |
| TAGTGTCA | 0.395 ± 0.027 |
| GACCTTGC | -0.145 ± 0.021 |
| CACCTTCG | 0.431 ± 0.02 |
| ACACATAT | 0.386 ± 0.0052 |
| ATATGTGA | 0.24 ± 0.064 |
| GTGTGACA | 0.4709 ± 0.0035 |
| AAATAACC | 0.0174 ± 0.057 |
| AACACGTG | 0.38 ± 0.016 |
| AGCGTTCG | 0.214 ± 0.068 |
| ACAGGTGA | 0.406 ± 0.0049 |
| CCGCCCCA | -0.155 ± 0.064 |
| ACGCAGCT | 0.109 ± 0.075 |
| ATGCGAAC | 0.13 ± 0.018 |
| ACTCTCCG | -0.0258 ± 0.0077 |
| AAGTGCGA | 0.4835 ± 0.00061 |
| CGACACCC | 0.439 ± 0.022 |
| GATTACGA | -0.00232 ± 0.07 |

| Sequence | PBM E-score of 8-mer |
| --- | --- |
| AATACTCT | -0.111 ± 0.064 |
| CCGCAGGC | 0.000335 ± 0.0022 |
| ATTGACAG | 0.15 ± 0.052 |
| AGTGTTAA | 0.433 ± 0.017 |
| ATACCTTA | 0.0857 ± 0.093 |
| AGAGGTCA | -0.0997 ± 0.006 |
| CTTTGTGA | 0.028 ± 0.0037 |
| TAGGGCCA | -0.155 ± 0.032 |
| CTTAACAC | 0.434 ± 0.013 |
| CCACACCG | 0.134 ± 0.063 |
| AACCAGCA | -0.18 ± 0.047 |
| CCAACACC | 0.443 ± 0.011 |
| CGGTGGCA | 0.147 ± 0.031 |
| CCCAACAC | 0.385 ± 0.0085 |
| GGAGTTCA | -0.0635 ± 0.036 |
| ACGTCGAC | 0.115 ± 0.035 |
| GCTGTTAA | 0.199 ± 0.089 |
| ACCCCCTG | 0.0477 ± 0.028 |
| CGTGTAGA | 0.0938 ± 0.0091 |
| GTCGTCAC | 0.3318 ± 0.0028 |
| TGTCTAAA | -0.0695 ± 0.011 |
| ATGGGCTC | -0.154 ± 0.16 |
| ATTCGCGA | 0.389 ± 0.0025 |
| CTTGACGC | 0.27 ± 0.0032 |
| AGAGTGTC | 0.385 ± 0.0076 |

| Sequence | PBM E-score of 8-mer |
| --- | --- |
| TACTAGTA | -0.163 ± 0.035 |
| ATTGCACG | 0.152 ± 0.033 |
| GACACATA | 0.322 ± 0.038 |
| ACACCCTG | 0.426 ± 0.026 |
| CAGGTGTC | 0.4791 ± 0.0044 |
| ATTGTCGA | 0.0764 ± 0.052 |
| AAGGTGAG | 0.452 ± 0.0046 |
| GTTAAGCA | 0.0703 ± 0.02 |
| CGCGCTAA | 0.369 ± 0.0084 |
| TCAAGAAA | -0.17 ± 0.11 |
| AGTAACAA | 0.167 ± 0.0063 |
| CAGCATTA | -0.0723 ± 0.024 |
| TCCTTAGA | -0.289 ± 0.043 |
| CTGAAACC | -0.0317 ± 0.0024 |
| TAGGCCAA | -0.298 ± 0.065 |
| CTGTCATC | 0.141 ± 0.036 |
| AGTGTTTC | 0.134 ± 0.066 |
| CATTCACG | 0.229 ± 0.041 |
| AGCGCGAC | 0.242 ± 0.003 |
| CGCGCTAG | 0.159 ± 0.019 |
| AGGCCTGG | -0.293 ± 0.041 |
| CACCTCGC | 0.458 ± 0.0073 |
| TCACCCCA | 0.277 ± 0.028 |
| AGTTCACG | 0.32 ± 0.02 |
| CTCTAACC | -0.103 ± 0.089 |

| Sequence | PBM E-score of 8-mer |
| --- | --- |
| AAGTGAAA | 0.154 ± 0.056 |
| GTCACAGA | 0.0466 ± 0.051 |
| CTCGACAA | 0.131 ± 0.017 |
| AGCGTGAC | 0.3524 ± 0.0023 |
| ATTCACAG | 0.355 ± 0.0076 |
| CCGATCCG | -0.094 ± 0.017 |
| GACTTGGA | -0.167 ± 0.064 |
| CTTAGCAC | 0.4 ± 0.0047 |
| AAATAGGG | -0.0426 ± 0.12 |
| ACGGTGAG | 0.12 ± 0.014 |
| ATTGGAGG | 0.0195 ± 0.049 |
| CCACTCCG | -0.01631 ± 0.00014 |
| ACAAGACC | 0.0576 ± 0.017 |
| CATGCAGC | -0.0211 ± 0.03 |
| AAGGTGGC | 0.383 ± 0.021 |
| CCACATTC | 0.104 ± 0.038 |
| CGGCGAAA | -0.1403 ± 0.00085 |
| AATGTTAT | -0.00229 ± 0.038 |
| GCATAGTA | -0.202 ± 0.024 |
| CAACACGC | 0.229 ± 0.019 |
| GTTTTTAA | -0.131 ± 0.14 |
| CTTGGCAC | 0.352 ± 0.016 |
| GTACAGCA | -0.0813 ± 0.032 |
| TCACCTAA | 0.383 ± 0.0065 |
